Reference: PubChem BioAssay (Tox21)
Inconclusive results are not listed. Some compounds were tested as several samples or in several runs, with calls that do not always agree. Calls of active or inactive are those of the source. Unless noted, calls come from the whole dose curve.

Key:
[1] = Nuclear factor erythroid 2-related factor 2/antioxidant responsive element (Nrf2/ARE) small molecule agonists: luciferase reporter gene qHTS assay in human keratinocytes (AID 1919969); note: nearly all actives have a fitted effect of over 35% in size; note: potency is the fitted concentration of half-maximal effect
[2] = target: KiSS-1 receptor (Homo sapiens) (UniProt Q969F8); assay: Human kisspeptin (KISS1R) small molecule agonists, calcium flux assay in KISS1R-HEK293 cells (AID 1920064; active = well fitted activation curve with a large enough effect in the repeat runs)
Method in brief: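 Measures KISS1R agonism through calcium-sensitive dye fluorescence in stably transfected HEK293 cells, read for 3 min after pin-tool compound delivery; 15-point titrations in triplicate.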

[3] = G protein-coupled receptor (GPCR) small molecule agonists, calcium flux assay: HEK293 wild type cell line counter screen (AID 1920065)
Method in brief: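 Readout: fluorescence at 480 nm excitation/540 nm emission, sampled at 1 s intervals for 3 min. Cells had been cultured 18 h, then dye-loaded 1 h at 37 C before compound or ATP addition.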

[4] = p53 small molecule agonists, cell-based qHTS assay with human liver microsomes (AID 1963577);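 note: p53 response element beta-lactamase reporter cells with liver microsomes plus NADPH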
Method in brief: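 p53RE-bla cells; 5 h settle, 37 C/5% CO2; cpd + HLM 0.5 mg/mL + NADPH 0.5 mg/mL (final); 16 h 37 C; LiveBLAzer 2 h RT dark; fluorescence readout.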

[5] = p53 small molecule agonists, cell-based qHTS assay with rat liver microsomes (AID 1963578)
Method in brief: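 Rat liver microsome activation: microsomes 0.5 mg/mL, NADPH 0.5 mg/mL final; p53RE-bla cells, 16 h 37 C; LiveBLAzer readout, 2 h RT dark.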

[6] = p53 small molecule agonists, cell-based qHTS assay with rat liver microsomes: qHTS cell viability counter screen (AID 1963580); note: nearly all actives have a fitted effect of over 45% in size
Method in brief: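 Viability is assessed in parallel with the p53 reporter read: HCT-116 p53RE-bla cells receive compounds plus rat microsomes and NADPH (0.5 mg/mL final apiece), incubate 16 h at 37 C, and then CellTiter-Glo luminescence is recorded.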

[7] = target: 5-hydroxytryptamine receptor 2A (Homo sapiens) (UniProt P28223); assay: 5-hydroxytryptamine receptor 2A (HTR2A) small molecule antagonists, cell-based qHTS assay (AID 1963586); note: nearly all actives have a fitted effect of over 45% in size; note: potency is the fitted concentration of half-maximal effect
Method in brief: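 Antagonist-mode intracellular calcium assay: DOI (4 nM) added after 5 min compound pre-incubation at room temperature to dye-loaded HTR2A-CHO cells. Fluorescence followed for 3 min, sampled every second.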

[8] = target: Muscarinic acetylcholine receptor M1 (Homo sapiens) (UniProt P11229); assay: Cholinergic receptor muscarinic 1 (CHRM1) small molecule agonists, cell-based qHTS assay (AID 1963589); note: nearly all actives have a fitted effect of over 35% in size
Method in brief: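 Each compound was tested at 15 concentrations across three independent runs on dye-loaded CHO cells stably expressing human CHRM1, reading intracellular calcium fluorescence kinetically at 1 sec intervals.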

[9] = target: Beta-2 adrenergic receptor (Homo sapiens) (UniProt P07550); assay: Adrenergic beta2 receptor (ADRB2) small molecule antagonists, cell-based qHTS assay (AID 1963592); note: nearly all actives have a fitted effect of over 50% in size; note: potency is the fitted concentration of half-maximal effect
Method in brief: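 Cells (CHO, stable ADRB2 overexpression) incubated 18-20hr at 37C; compounds added from DMSO; agonist mix (1nM isoproterenol, 100uM IBMX, 25uM Ro-20-1724) added; 0.5hr RT; d2-cAMP and anti-cAMP-cryptate added; 1hr RT; 665/615 nm read.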

[10] = target: D(2) dopamine receptor (Homo sapiens) (UniProt P14416); assay: Dopamine D2 receptor (DRD2) small molecule agonists, cell-based qHTS assay (AID 1963594); note: nearly all actives have a fitted effect of over 35% in size
Method in brief: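 HEK293 cells stably expressing human DRD2, pre-treated with PDE inhibitor Ro20-1724 (0.1 mM final) and compound 10 min at room temperature, then stimulated with NKH477 (200nM […]) for 30 min. cAMP read by HTRF (665/620 nm).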

[11] = target: D(2) dopamine receptor (Homo sapiens) (UniProt P14416); assay: Dopamine D2 receptor (DRD2) small molecule antagonists, cell-based qHTS assay (AID 1963595; active = well fitted inhibition curve with a large enough effect in the signal ratio in the repeat runs, with a control signal flat; the % refers to the signal ratio; note: potency is the fitted concentration of half-maximal effect)
Method in brief: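 DRD2-HEK293; 0.1 mM Ro20-1724; cpd 10 min RT; NKH477 200 nM + quinpirole 12 nM, 30 min RT; HTRF cAMP (cAMP-d2/anti-cAMP cryptate), 665/620 nm ratio after 1 h.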

[12] = target: Gonadotropin-releasing hormone receptor (Homo sapiens) (UniProt P30968); assay: Human gonadotropin-releasing hormone receptor (GnRHR) small molecule agonists, calcium flux assay in GnRHR-HEK293 cells (AID 1920063); note: nearly all actives have a fitted effect of over 35% in size
Method in brief: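 Fluorescence kinetics (480 nm excitation, 540 nm emission; 3 min, 1 s steps) report calcium mobilisation in human GnRHR-HEK293 cells in agonist mode. Dye incubation: 1 h, 37 C.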

[13] = p53 small molecule agonists, cell-based qHTS assay with human liver microsomes: qHTS cell viability counter screen (AID 1963579); note: nearly all actives have a fitted effect of over 45% in size
Method in brief: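 Luminescent CellTiter-Glo read-out, 30 min at room temperature, gauged cytotoxicity in p53RE-bla cells exposed 16 h at 37 C to DMSO-dissolved compounds with metabolic activation by human liver microsomes and NADPH, each 0.5 mg/mL final.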

[14] = p53 small molecule agonists, cell-based qHTS assay: qHTS cell viability counter screen (AID 1963581); note: nearly all actives have a fitted effect of over 45% in size
Method in brief: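 In the same plates used for the p53 bla reporter, HCT-116 cells given compounds for 16 h at 37 C received CellTiter-Glo; luminescence was recorded 30 min later at room temperature.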

[15] = p53 small molecule agonists, cell-based qHTS assay (AID 1963582; active = well fitted activation curve with a large enough effect in the signal ratio in the repeat runs, not every such curve was filed as active; the % refers to the signal ratio)
Method in brief: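 Compounds are pin-transferred in DMSO onto p53RE-bla cells and incubated 16 h at 37 C. The B/G FRET beta-lactamase substrate is then applied for 2 h at RT and fluorescence recorded.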

[16] = target: 5-hydroxytryptamine receptor 2A (Homo sapiens) (UniProt P28223); assay: 5-hydroxytryptamine receptor 2A (HTR2A) small molecule agonists, cell-based qHTS assay (AID 1963587); note: nearly all actives have a fitted effect of over 30% in size; note: potency is the fitted concentration of half-maximal effect
Method in brief: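 CHO cells stably expressing human HTR2A, plated 18 h, loaded with calcium dye 1 h at 37 C. Agonist mode: compounds added and intracellular calcium fluorescence recorded kinetically for 2 min at 1 sec intervals.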

[17] = target: Muscarinic acetylcholine receptor M1 (Homo sapiens) (UniProt P11229); assay: Cholinergic receptor muscarinic 1 (CHRM1) small molecule antagonists, cell-based qHTS assay (AID 1963588); note: nearly all actives have a fitted effect of over 40% in size; note: potency is the fitted concentration of half-maximal effect
Method in brief: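 CHRM1-CHO calcium-flux assay, antagonist mode. Cells were seeded 18 h, dye-loaded 1 h at 37 C and given compound for 5 min at RT, then acetylcholine was added at 50nM. FDSS fluorescence was read 3 min; 15 concentrations, three runs.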

[18] = cAMP Responsive Elements (CRE) small molecule agonists, cell-based qHTS assay (AID 1963590)
Method in brief: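 Cell line: CRE-bla HEK 293T; medium DMEM/10% dialyzed FBS/0.1 mM NEAA/1 mM pyruvate/25 mM HEPES; 3 h compound exposure; beta-lactamase FRET readout after 2 h substrate loading at RT.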

[19] = cAMP Responsive Elements (CRE) small molecule antagonists, cell-based qHTS assay (AID 1963591; active = well fitted inhibition curve with a large enough effect in the signal ratio in the repeat runs, not every such curve was filed as active; the % refers to the signal ratio)
Method in brief: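 Inhibition of NKH477-driven (0.25 uM final) CRE-beta-lactamase signal in HEK293T cells, 3 h compound exposure at 37 °C, detected by FRET substrate fluorescence.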

[20] = target: Beta-2 adrenergic receptor (Homo sapiens) (UniProt P07550); assay: Adrenergic beta2 receptor (ADRB2) small molecule agonists, cell-based qHTS assay (AID 1963593); note: potency is the fitted concentration of half-maximal effect;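 for activation: CHO cells stably overexpressing human ADRB2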
Method in brief: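 CHO cells stably over-expressing ADRB2 were plated overnight at 37C, then dosed with compounds plus a stimulation mix containing 100uM IBMX and 25uM Ro-20-1724 for 0.5hr at room temperature. cAMP was measured by HTRF competition, 1hr.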

Measured: Potency

D(2) dopamine receptor (Homo sapiens), sequence (P14416 whole entry, looked up): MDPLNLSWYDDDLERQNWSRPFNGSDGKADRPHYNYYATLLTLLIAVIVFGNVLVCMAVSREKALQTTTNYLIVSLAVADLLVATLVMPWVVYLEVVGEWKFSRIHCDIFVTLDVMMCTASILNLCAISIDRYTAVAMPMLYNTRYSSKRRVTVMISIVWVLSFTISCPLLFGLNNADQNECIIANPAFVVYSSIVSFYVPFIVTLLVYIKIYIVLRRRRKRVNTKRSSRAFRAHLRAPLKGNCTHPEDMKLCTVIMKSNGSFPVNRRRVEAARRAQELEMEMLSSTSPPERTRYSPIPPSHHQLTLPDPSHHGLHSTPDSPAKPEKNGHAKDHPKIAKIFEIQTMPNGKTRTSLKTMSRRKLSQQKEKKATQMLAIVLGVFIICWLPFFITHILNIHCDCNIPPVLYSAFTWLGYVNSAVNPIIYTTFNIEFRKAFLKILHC
KiSS-1 receptor (Homo sapiens), sequence (Q969F8 whole entry, looked up): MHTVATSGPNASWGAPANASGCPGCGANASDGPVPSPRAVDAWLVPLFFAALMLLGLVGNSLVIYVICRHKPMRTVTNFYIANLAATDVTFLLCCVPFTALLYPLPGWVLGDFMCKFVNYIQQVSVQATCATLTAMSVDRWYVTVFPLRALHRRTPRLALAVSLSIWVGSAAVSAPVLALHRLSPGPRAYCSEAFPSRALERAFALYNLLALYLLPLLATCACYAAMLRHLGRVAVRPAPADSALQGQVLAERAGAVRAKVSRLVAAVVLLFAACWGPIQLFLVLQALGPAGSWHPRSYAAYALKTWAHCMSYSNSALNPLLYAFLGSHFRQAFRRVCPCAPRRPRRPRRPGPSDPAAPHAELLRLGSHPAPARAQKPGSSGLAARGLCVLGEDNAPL
5-hydroxytryptamine receptor 2A (Homo sapiens), sequence (P28223 whole entry, looked up): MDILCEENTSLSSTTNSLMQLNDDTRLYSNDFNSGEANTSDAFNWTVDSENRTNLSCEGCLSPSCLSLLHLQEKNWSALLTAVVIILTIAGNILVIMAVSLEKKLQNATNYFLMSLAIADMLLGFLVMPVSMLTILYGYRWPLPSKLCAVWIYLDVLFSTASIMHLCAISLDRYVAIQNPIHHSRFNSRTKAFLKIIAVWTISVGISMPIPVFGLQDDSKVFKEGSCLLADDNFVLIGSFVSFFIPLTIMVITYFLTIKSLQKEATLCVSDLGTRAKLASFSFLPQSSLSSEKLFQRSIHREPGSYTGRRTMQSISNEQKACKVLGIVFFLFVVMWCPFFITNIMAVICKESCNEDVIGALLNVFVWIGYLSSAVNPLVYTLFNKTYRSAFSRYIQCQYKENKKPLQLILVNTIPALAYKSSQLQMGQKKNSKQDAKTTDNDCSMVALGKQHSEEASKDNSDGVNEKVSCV
Muscarinic acetylcholine receptor M1 (Homo sapiens), sequence (P11229 whole entry, looked up): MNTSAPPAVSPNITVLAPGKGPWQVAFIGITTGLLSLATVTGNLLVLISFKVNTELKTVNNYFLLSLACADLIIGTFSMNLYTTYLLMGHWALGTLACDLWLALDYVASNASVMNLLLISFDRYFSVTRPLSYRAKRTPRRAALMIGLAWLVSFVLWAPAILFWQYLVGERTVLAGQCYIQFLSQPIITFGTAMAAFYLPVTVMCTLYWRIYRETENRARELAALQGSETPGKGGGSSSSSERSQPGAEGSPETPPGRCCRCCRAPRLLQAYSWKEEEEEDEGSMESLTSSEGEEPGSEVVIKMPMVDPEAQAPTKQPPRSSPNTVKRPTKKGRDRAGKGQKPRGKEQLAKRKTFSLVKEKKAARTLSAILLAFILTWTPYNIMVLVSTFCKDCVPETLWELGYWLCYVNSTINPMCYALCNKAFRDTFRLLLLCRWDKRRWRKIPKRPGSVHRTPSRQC
Gonadotropin-releasing hormone receptor (Homo sapiens), sequence (P30968 whole entry, looked up): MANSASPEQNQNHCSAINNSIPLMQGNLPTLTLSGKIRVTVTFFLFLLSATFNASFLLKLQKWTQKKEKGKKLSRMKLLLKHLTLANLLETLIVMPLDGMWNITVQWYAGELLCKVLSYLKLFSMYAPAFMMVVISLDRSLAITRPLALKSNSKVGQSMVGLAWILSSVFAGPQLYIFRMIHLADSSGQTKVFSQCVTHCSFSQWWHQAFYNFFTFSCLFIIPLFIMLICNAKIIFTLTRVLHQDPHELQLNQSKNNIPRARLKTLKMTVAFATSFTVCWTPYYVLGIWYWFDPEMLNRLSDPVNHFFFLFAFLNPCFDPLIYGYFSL
Beta-2 adrenergic receptor (Homo sapiens), sequence (P07550 whole entry, looked up): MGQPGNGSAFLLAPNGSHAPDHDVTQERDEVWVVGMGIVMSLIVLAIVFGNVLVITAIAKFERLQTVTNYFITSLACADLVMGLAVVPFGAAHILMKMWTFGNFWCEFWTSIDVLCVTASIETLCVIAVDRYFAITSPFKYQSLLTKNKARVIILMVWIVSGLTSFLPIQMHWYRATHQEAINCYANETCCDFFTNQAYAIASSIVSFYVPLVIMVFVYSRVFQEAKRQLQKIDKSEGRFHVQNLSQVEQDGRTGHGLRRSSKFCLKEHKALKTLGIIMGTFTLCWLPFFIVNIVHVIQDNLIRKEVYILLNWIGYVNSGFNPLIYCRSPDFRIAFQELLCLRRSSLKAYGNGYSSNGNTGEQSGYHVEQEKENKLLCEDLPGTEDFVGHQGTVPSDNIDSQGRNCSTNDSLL

CN1CCN(CCC(=O)N2c3ccccc3Sc3ccc(C(F)(F)F)cc32)CC1
inactive: [1] | [2] | [3] | [4] | [5] | [6] | [8] | [10] | [11]
active: [7] 4.1 µM | [9] 29.8 µM

CSc1ccc(O)cc1C
inactive: [12] | [2] | [3] | [4] | [5] | [13] | [6] | [14] | [15] | [7] | [16] | [17] | [8] | [18] | [19] | [9] | [10] | [11]

CCCCCCC(O)CCCCCCCCCCC(=O)O (centres undefined)
3.9 µM (active) and inactive: [16]
inactive: [1] | [2] | [13] | [6] | [14] | [7] | [17] | [8] | [18] | [19] | [9] | [20] | [10] | [11]

CCN(CC)CCCN(c1ccccc1)C1Cc2ccccc2C1
active: [7] 11.6 µM | [9] 0.106 µM
inactive: [1] | [4] | [5] | [13] | [6] | [14] | [16] | [8] | [11]

COc1ccc(-c2nc3ccc(C4=NNC(=O)CC4C)cc3[nH]2)cc1 (centres undefined)
active: [7] 0.23 µM
inactive: [1] | [2] | [16] | [17] | [8] | [9] | [20] | [11]

CN1CCCN(C(c2ccccc2)c2ccc(Cl)cc2)CC1 (centres undefined)
active: [17] 0.0231 µM | [11] 26.6 µM
inactive: [1] | [3] | [4] | [5] | [13] | [6] | [16] | [8] | [18] | [19] | [20] | [10]

CCCCNC(=S)NCCCC
inactive: [12] | [2] | [3] | [4] | [5] | [13] | [6] | [14] | [15] | [7] | [16] | [17] | [8] | [18] | [9] | [20] | [10] | [11]

CSCC[C@H](NC(=O)[C@H](Cc1c[nH]c2ccccc12)NC(=O)CCNC(=O)OC(C)(C)C)C(=O)N[C@@H](CC(=O)O)C(=O)N[C@@H](Cc1ccccc1)C(N)=O
inactive: [1] | [2] | [3] | [13] | [6] | [14] | [19] | [9] | [10] | [11]

CCCCCCC(C)OC(=O)COc1nc(F)c(Cl)c(N)c1Cl (centres undefined)
inactive: [1] | [2] | [3] | [5] | [13] | [6] | [15] | [7] | [16] | [17] | [8] | [9] | [10] | [11]

NC(=O)c1nc(-c2cccc(-c3cc(F)ccc3OCC(F)(F)C(F)(F)F)c2)n[nH]1
inactive: [1] | [2] | [3] | [7] | [16] | [17] | [8] | [9] | [10] | [11]

OCCN1CCN(CCCN2c3ccccc3Sc3ccc(Cl)cc32)CC1
inactive: [1] | [2] | [3] | [5] | [13] | [6] | [14] | [10]
active: [11] 0.0266 µM

O=C(CC(=O)C(F)(F)F)c1ccccc1
active: [1] 49.2 µM | [16] 49.7 µM | [20] 13.9 µM
inactive: [2] | [3] | [13] | [15] | [7] | [8] | [18] | [19] | [9] | [10] | [11]

C=CCOCC(O)CS(=O)(=O)O (centres undefined)
inactive: [2] | [3] | [13] | [6] | [14] | [7] | [16] | [17] | [8] | [18] | [9] | [10] | [11]
active: [1] 0.196 µM

CCc1ccc(O)c(C(C)(C)C)c1
inactive: [1] | [2] | [3] | [5] | [13] | [14] | [15] | [8] | [9] | [10]
active: [16] 49 µM | [17] 37.5 µM

CC(C)(C)c1ccc(OC(=O)c2ccccc2O)cc1
inactive: [12] | [2] | [3] | [4] | [5] | [13] | [6] | [14] | [15] | [7] | [16] | [17] | [8] | [19] | [9] | [10] | [11]

O=C(Nc1cccc([N+](=O)[O-])c1)c1cc2ccccc2cc1O
inactive: [3] | [4] | [5] | [6] | [14] | [7] | [16] | [17] | [8] | [9] | [10] | [11]
active: [1] 61.1 µM
